Screening results: PubChem BioAssay, National Center for Advancing Translational Sciences (NCATS)
In the library only some 4.8% were active in any assay of this set; here they are far more common.
D3 ag – qHTS of D3 Dopamine Receptor Agonist: qHTS. 0.58% of 410,000 active. D3R DiscoveRx beta-arrestin cells, luminescence, 90 min. max activation, %. AID 652048, 2013. D(3) dopamine receptor (Homo sapiens), P35462; in the data active means max activation above about 30%; further: 0% is about no effect
Target sequence (P35462 whole entry, looked up): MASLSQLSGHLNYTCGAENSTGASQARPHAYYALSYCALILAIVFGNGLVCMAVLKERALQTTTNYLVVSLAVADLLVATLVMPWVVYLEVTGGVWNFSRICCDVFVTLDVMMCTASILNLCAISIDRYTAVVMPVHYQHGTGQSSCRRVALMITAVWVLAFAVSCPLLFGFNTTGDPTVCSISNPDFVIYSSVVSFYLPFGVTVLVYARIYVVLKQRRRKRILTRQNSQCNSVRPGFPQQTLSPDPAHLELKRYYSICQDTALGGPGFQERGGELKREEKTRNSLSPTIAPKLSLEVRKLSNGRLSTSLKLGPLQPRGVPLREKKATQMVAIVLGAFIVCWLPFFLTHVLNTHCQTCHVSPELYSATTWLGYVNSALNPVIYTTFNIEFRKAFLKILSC
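Agonist mode: compounds and dopamine controls were applied to plated cells for 90 min at 37 degrees C after an overnight attachment at 1500 cells/well. Luminescent read-out followed 30 - 60 minutes at room temperature with DiscoveRx detection reagent.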
ATXN2 expr inh – Primary qHTS for Inhibitors of ATXN expression; HEK-293 ATXN2-luciferase reporter, luminescence, 24 h; Potency, µM (doses to about 57 µM), for the others: top-dose activity change, negative = inhibition, most hits filed as inhibitors; 0.72% of 360,000 active; AID 1745845, 2022; further: potency means the concentration at half of the fitted maximal effect; on the % scale 0 is the no-effect control and ±100 the full control effect; nearly all actives have a fitted effect of over 55% in size
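ATXN2-luciferase reporter cells (luciferase flanked by upstream and downstream ATXN2 gene portions) were treated 24 h at 37 °C with compounds at up to 57 uM. SteadyGlo luminescence gave expression; GF-AFC fluorescence gave viability.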
HepG2 tox – qHTS for Inhibitors of TGF-b: Cytotox Counterscreen | HepG2 CAGA-GFP viability, ATP luminescence, 18 h | Potency, µM (highest dose often 46.1 µM), for inactives: top-dose activity change, negative = cytotoxicity, most hits filed as cytotoxic | 0.76% of 410,000 active | AID 588856, 2011; further: potency means the concentration at half of the fitted maximal effect
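CellTiter-Glo luminescence gave cytotoxicity after 18 hours at 37 degrees C. The cells were HepG2 CAGA-GFP in 1% FBS DMEM, stimulated with 500 pg/mL TGF-beta after compound addition. %Activity was normalised to no-cell wells (complete cell-killing) and DMSO (no toxicity), and curves were fitted and classified.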
ATXN viability – Viability Counterscreen for Primary qHTS for Inhibitors of ATXN expression | S2 cells (HEK-293 line with an ATXN2-luciferase reporter) viability, CellTiter-Fluor protease fluorescence, 24 h | Potency, µM (titrated, usually from 56.7 µM), most hits filed as cytotoxic | 0.49% of 400,000 active | AID 651635, 2014; further: potency means the concentration at half of the fitted maximal effect; nearly all actives have a fitted effect of over 40% in size
TGFb SMAD3 inh – qHTS for Inhibitors of TGF-b; HepG2 CAGA-GFP TGF-b/SMAD3 reporter, GFP fluorescence, 18 h; TGF-beta stimulated, 500 pg/mL final; Potency, µM (titrated, usually from 46.1 µM), for the others: at the highest dose activity, negative = inhibition, actives largely listed as inhibitors; 1.2% of 410,000 active; AID 588855, 2011; further: potency means the concentration at half of the fitted maximal effect; on the % scale 0 is the no-effect control and ±100 the full control effect; nearly all actives have a fitted effect of over 65% in size
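Cell-based qHTS in HEPG2 carrying a CAGA-GFP Smad reporter; compounds added before 500 pg/mL final TGF-beta, 18 h incubation at 37 degrees C, GFP fluorescence quantified per cell by imaging cytometry.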
D3 antag – qHTS of D3 Dopamine Receptor Antagonist: qHTS. D(3) dopamine receptor (Homo sapiens), P35462. D3R cells, DiscoveRx beta-arrestin luminescence, antagonist mode; active compounds read low. max response, negative = inhibition, %. 2.5% of 360,000 active. AID 652054, 2013; in the data active means max response below about -50%; inconclusive means no clear call, values can overlap the other calls; further: on the % scale 0 is the no-effect control and ±100 the full control effect
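Cells plated overnight at 1500 cells/well, then exposed to library compounds with dopamine controls for 90 minutes at 37 degrees C. DiscoveRx reagent added for 30–60 minutes at room temperature; luminescence read, quantitative HTS format.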
* hit, by the source's call; [ ] = another dose, or the depositor's remark. Unless noted, the call rests on the fitted dose curve; in most records, active means well fitted curve in the direction sought with a large enough effect; inconclusive means small, poorly fitted or top-dose-only effect, or another doubt; inactive means no such curve, though single readings can be large; an effect the other way counts as inactive or inconclusive.

For CN1[C@@H](CC(=O)c2ccccc2)CCC[C@H]1C[C@H](O)c1ccccc1 the results were D3 ag -91, ATXN2 expr inh -1%, HepG2 tox 3%, ATXN viability inactive, TGFb SMAD3 inh 0% and D3 antag -75*.
COc1cccc(NC(=O)Cn2cc(C(=O)c3ccccc3)c3ccccc32)c1 was read as D3 ag 2, HepG2 tox -18% and TGFb SMAD3 inh 10µM*.
`Nc1c(C(=O)NCc2ccco2)c2nc3ccccc3nc2n1Cc1ccc(F)cc1` gave D3 ag -5, ATXN2 expr inh inconclusive, HepG2 tox 6%, ATXN viability inactive, TGFb SMAD3 inh inconclusive and D3 antag -14.
For CC(=O)C1C(N2CC2)CC2C3CC=C4CC(O)CCC4(C)C3CCC21C (configuration not stated) the results were D3 ag -13, ATXN2 expr inh 0%, HepG2 tox -3%, ATXN viability 14µM*, TGFb SMAD3 inh -8% and D3 antag inconclusive.
For OC1CCC(Nc2ccn3nc(-c4cccc(OCc5ccccc5)c4)cc3n2)CC1 (configuration not stated) the results were D3 ag -14, ATXN2 expr inh -5%, HepG2 tox -25%, ATXN viability inconclusive, TGFb SMAD3 inh -19% and D3 antag 3.
For O=C(Nc1nccs1)C(Cl)(Cl)Cl the results were D3 ag -1, ATXN2 expr inh -12%, HepG2 tox -7%, ATXN viability inactive, TGFb SMAD3 inh 2% and D3 antag -13.
Screening COc1c(C)cc(C(=O)C2CCCN(Cc3cccc(O)c3)C2)cc1C (configuration not stated) returned D3 ag -19, ATXN2 expr inh -11%, HepG2 tox -34%, ATXN viability inactive, TGFb SMAD3 inh -2% and D3 antag -60*.
Screening CCOc1ccc(N=Cc2c(O)n(-c3cc(C)cc(C)c3)c(=O)[nH]c2=O)cc1 returned D3 ag -8, ATXN2 expr inh 5%, HepG2 tox -11%, ATXN viability inactive, TGFb SMAD3 inh 1% and D3 antag -19.
Screening CCCN1CC[C@@H]2c3cc(O)ccc3CC[C@@H]21 returned D3 ag 51*, ATXN2 expr inh -3%, HepG2 tox -65%, ATXN viability inactive, TGFb SMAD3 inh -15% and D3 antag 10.
Screening C/C=C1\CN2[C@H]3C[C@@]45c6ccccc6N(C)[C@H]4[C@@H]2CC1C3[C@H]5O (some centres not stated) returned D3 ag -56, ATXN2 expr inh 8%, HepG2 tox 0%, ATXN viability inactive, TGFb SMAD3 inh 5% and D3 antag -63*.
`CC(=O)OC1CC(OC2C(O)CC(OC3C(O)CC(OC4CCC5(C)C(CCC6C5CCC5(C)C(C7=CC(=O)OC7)CCC65O)C4)OC3C)OC2C)OC(C)C1OC1OC(CO)C(O)C(O)C1O` (configuration not stated) gave D3 ag -7, ATXN2 expr inh 0.0075µM*, HepG2 tox -41%, ATXN viability inconclusive, TGFb SMAD3 inh inconclusive and D3 antag -9.
For COC(=O)C1=C(c2ccc(S(C)(=O)=O)cc2)C[C@@H]2CC[C@H]1N2C(=O)N1CCC(O)CC1 the results were D3 ag 33*, ATXN2 expr inh 0%, HepG2 tox 7%, ATXN viability inactive, TGFb SMAD3 inh 2% and D3 antag 17.
COc1ccc(OCC(=O)Nc2ccc(Cl)cc2C(=O)c2ccccc2)cc1 was read as D3 ag -1, ATXN2 expr inh -8%, HepG2 tox -13%, ATXN viability inactive, TGFb SMAD3 inh 6% and D3 antag 14.
`CCOC(=O)[C@]12Cc3cc(C)ccc3[C@H]1N(Cc1ccccc1)C(=O)c1ccccc12` gave D3 ag 5, ATXN2 expr inh inconclusive, HepG2 tox -21%, ATXN viability inconclusive, TGFb SMAD3 inh 10µM* and D3 antag 27.
Screening CC(C)c1ccc(C(O)P(=O)(OCc2ccccc2)c2ccc(N(C)C)cc2)cc1 (configuration not stated) returned D3 ag -12, ATXN2 expr inh -31%, HepG2 tox -82%, ATXN viability inconclusive, TGFb SMAD3 inh inconclusive and D3 antag -4.
`CC(C)(O)C=CC(=O)[C@](C)(O)[C@H]1[C@H](O)C[C@]2(C)[C@@H]3CC=C4[C@@H](C=C(O)C(=O)C4(C)C)[C@]3(C)C(=O)C[C@@]12C` gave ATXN2 expr inh 1.5µM*.
Screening C#CCN1CC(=O)N(COC(=O)C2C(C=C(C)C)C2(C)C)C1=O (configuration not stated) returned D3 ag 4.
O=C1NC(=S)NC(=O)C1Cc1ccccc1 was read as D3 ag 4, ATXN2 expr inh 8%, HepG2 tox -20%, ATXN viability inactive, TGFb SMAD3 inh -10% and D3 antag 4.
For O=C1N[C@@H](Cc2ccccc2)C(=O)N2[C@H]3Nc4ccccc4[C@@]3([C@]34C[C@H]5C(=O)N[C@@H](Cc6ccccc6)C(=O)N5[C@H]3Nc3ccccc34)C[C@@H]12 the results were D3 ag 0, ATXN2 expr inh inconclusive, HepG2 tox -4%, ATXN viability 13µM*, TGFb SMAD3 inh inconclusive and D3 antag 2.
Screening CC(C)(C)C1CCc2onc(C(=O)O)c2C1 (configuration not stated) returned D3 ag 2, ATXN2 expr inh 0%, HepG2 tox 2%, ATXN viability inconclusive, TGFb SMAD3 inh 10% and D3 antag 4.
CCOP(=O)(OCC)OCC was read as D3 ag -90, ATXN2 expr inh 5%, HepG2 tox 3%, ATXN viability inactive, TGFb SMAD3 inh 2% and D3 antag -110*.
For CCCc1cc(N2CCN(c3ccc(OC)cc3)CC2)n2cnnc2n1 the results were D3 ag 19, ATXN2 expr inh -28%, HepG2 tox -21%, ATXN viability inactive and TGFb SMAD3 inh inconclusive.
O=C1NC(=O)N(c2ccccc2)C(=O)/C1=C/c1ccc(Sc2ccccc2)o1 was read as D3 ag 5, ATXN2 expr inh 25µM*, HepG2 tox -4%, ATXN viability inconclusive, TGFb SMAD3 inh 23% and D3 antag -18.
`Nc1c(Br)cc2c3c(cccc13)-c1ccccc1-2` gave D3 ag -2, ATXN2 expr inh 2%, HepG2 tox 16µM*, ATXN viability inactive, TGFb SMAD3 inh 63% and D3 antag -12.
For O=Cc1cn(Cc2cccc([N+](=O)[O-])c2)c2ccccc12 the results were D3 ag -2, ATXN2 expr inh 0.45µM*, HepG2 tox -46%, ATXN viability inconclusive, TGFb SMAD3 inh 0.71µM* and D3 antag 9.
